Measured values reported in PubChem BioAssay (EPA / NIEHS).
Activity calls are given as the source filed them. How the source made its calls: active means hit-call score of the fitted dose curve at least 0.9, where 1 is the maximum; inactive means score below 0.9.

Tests used:
Settings in all cases: mRNA level, 48 h; actives raise or lower the signal
[1] = read-out: Lipase C (LIPC), LIPC (gene 3990); test: LTEA_HepaRG_LIPC: Life Technologies and Expression Analysis (LTEA) Assay for Lipase C (LIPC) using HepaRG (AID 2283514)
In short: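 HepaRG cells, 48 h after plating, treated in duplicate for 48 h in serum-free induction medium over 8 half-log concentrations from 100 uM, 0.5% DMSO. LIPC mRNA by TaqMan qRT-PCR normalized to ACTB/GAPDH/POLR2A; bidirectional fit versus DMSO.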

[2] = read-out: Lipoprotein lipase (LPL), LPL (gene 4023); test: LTEA_HepaRG_LPL: Life Technologies and Expression Analysis (LTEA) Assay for Lipoprotein lipase (LPL) using HepaRG (AID 2283515)
In short: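 Differentiated HepaRG cells, plated 48 h, then exposed 48 h in serum-free induction medium to 8 concentrations (top 100 uM, half-log steps) in 0.5% DMSO, duplicate. LPL mRNA measured by qRT-PCR, normalized to ACTB, GAPDH and POLR2A.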

[3] = read-out: MicroRNA 122 (MIR122), gene 406906; test: LTEA_HepaRG_MIR122: Life Technologies and Expression Analysis (LTEA) Assay for MicroRNA 122 (MIR122) using HepaRG (AID 2283516); further: the transcript read is the microRNA miR-122
In short: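 HepaRG plated 48 h, switched to serum-free induction medium, then treated in duplicate for 48 h (100 uM top, half-log steps, 0.5% DMSO vehicle). RNA isolated, qRT-PCR performed, concentration-response fitted both directions relative to DMSO.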

[4] = read-out: matrix metalloproteinase-10 (MMP10), MMP10 (gene 4319); test: LTEA_HepaRG_MMP10: Life Technologies and Expression Analysis (LTEA) Assay for matrix metalloproteinase-10 (MMP10) using HepaRG (AID 2283517)
In short: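 Differentiated HepaRG cells in serum-free induction medium exposed 48 h in duplicate to 8-point half-log series up to 100 uM in 0.5% DMSO. mRNA quantified by qRT-PCR, normalised to ACTB, GAPDH, POLR2A; bidirectional fit versus DMSO.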

[5] = read-out: matrix metalloproteinase-3 (MMP3), MMP3 (gene 4314); test: LTEA_HepaRG_MMP3: Life Technologies and Expression Analysis (LTEA) Assay for matrix metalloproteinase-3 (MMP3) using HepaRG (AID 2283519)
In short: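 HepaRG cells (~100,000/well) in serum-free induction medium were dosed in duplicate for 48 h with an 8-point half-log series from 100 uM, 0.5% DMSO. MMP3 mRNA was quantified by Fluidigm TaqMan qRT-PCR, normalized to three housekeeping genes.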

[6] = read-out: Paternally Expressed 10 (PEG10), PEG10 (gene 23089); test: LTEA_HepaRG_PEG10: Life Technologies and Expression Analysis (LTEA) Assay for Paternally Expressed 10 (PEG10) using HepaRG (AID 2283520)
In short: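 HepaRG, 48 h post-plating → serum-free induction medium → 48 h chemical exposure (duplicate, 8-pt, max 100 uM, half-log, 0.5% DMSO) → lysis in RLT → TaqMan qRT-PCR for PEG10, ACTB/GAPDH/POLR2A normalisation.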

[7] = read-out: Nuclear factor NF-kappa-B p105 subunit (Homo sapiens) (UniProt P19838); test: LTEA_HepaRG_NFKB1: Life Technologies and Expression Analysis (LTEA) Assay for Nuclear Factor Kappa B Subunit 1 (NFKB1) using HepaRG (AID 2283521)
In short: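 NFKB1 transcript was measured by TaqMan qRT-PCR on Fluidigm arrays, normalised to three housekeeping genes and fitted in both directions against 0.5% DMSO. HepaRG cells were dosed in duplicate for 48 h in serum-free induction medium, eight half-log steps from 100 uM.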

[8] = read-out: Protein phosphatase 2A (PPP2R4), PTPA (gene 5524); test: LTEA_HepaRG_PPP2R4: Life Technologies and Expression Analysis (LTEA) Assay for Protein phosphatase 2A (PPP2R4) using HepaRG (AID 2283522)
In short: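 Readout is PPP2R4 transcript level by microfluidic qRT-PCR after 48 h chemical treatment of human HepaRG liver cells. Concentrations spanned 100 uM downward in half-log steps; gain or loss of signal was fitted relative to DMSO.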

[9] = read-out: Phosphatase and tensin (PTEN), PTEN (gene 5728); test: LTEA_HepaRG_PTEN: Life Technologies and Expression Analysis (LTEA) Assay for Phosphatase and tensin (PTEN) using HepaRG (AID 2283523)
In short: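 HepaRG cells, 48 h after plating, exposed in duplicate for 48 h in serum-free induction medium to 8 half-log concentrations up to 100 uM (0.5% DMSO). PTEN mRNA by qRT-PCR, normalized to ACTB, GAPDH, POLR2A; bidirectional fit versus DMSO.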

[10] = read-out: solute carrier (SLC22A1), SLC22A1 (gene 6580); test: LTEA_HepaRG_SLC22A1: Life Technologies and Expression Analysis (LTEA) Assay for solute carrier (SLC22A1) using HepaRG (AID 2283524)
In short: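 Differentiated human HepaRG cells in serum-free induction medium, exposed 48 h in duplicate to 8-point half-log series from 100 µM top in 0.5% DMSO. SLC22A1 mRNA by TaqMan qRT-PCR normalized to ACTB, GAPDH, POLR2A; bidirectional fit versus DMSO.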

[11] = read-out: Pyruvate Dehydrogenase Kinase 4 (PDK4), PDK4 (gene 5166); test: LTEA_HepaRG_PDK4: Life Technologies and Expression Analysis (LTEA) Assay for Pyruvate Dehydrogenase Kinase 4 (PDK4) using HepaRG (AID 2283525)
In short: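 HepaRG cells plated 48 h, then switched to serum-free induction medium and exposed in duplicate for 48 h to 8 half-log concentrations from 100 uM in 0.5% DMSO. PDK4 mRNA measured by qRT-PCR, normalized to ACTB, GAPDH and POLR2A; bidirectional fit versus DMSO.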

[12] = read-out: NAD(P)H dehydrogenase [quinone] 1 (NQO1), NQO1 (gene 1728); test: LTEA_HepaRG_NQO1: Life Technologies and Expression Analysis (LTEA) Assay for NAD(P)H dehydrogenase [quinone] 1 (NQO1) using HepaRG (AID 2283526)
In short: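 HepaRG, 48 h post-plating → serum-free induction medium → test chemical 48 h (duplicate, 100 uM top, half-log x8, 0.5% DMSO) → RNA isolation → qRT-PCR, ACTB/GAPDH/POLR2A normalization; bidirectional curve fit vs DMSO baseline.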

[13] = read-out: Nuclear factor erythroid 2-related factor 2 (Homo sapiens) (UniProt Q16236); test: LTEA_HepaRG_NFE2L2: Life Technologies and Expression Analysis (LTEA) Assay for Nuclear factor erythroid 2-related factor 2 (NFE2L2) Transcription Factor using HepaRG (AID 2283527)
In short: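 Differentiated human HepaRG cells, serum-free induction medium, exposed 48 h in duplicate to eight half-log concentrations up to 100 uM in 0.5% DMSO. NFE2L2 mRNA by Fluidigm TaqMan qRT-PCR, normalised to ACTB, GAPDH, POLR2A; bidirectional change versus DMSO.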

[14] = read-out: succinate dehydrogenase complex iron sulfur subunit B (SDHB), SDHB (gene 6390); test: LTEA_HepaRG_SDHB: Life Technologies and Expression Analysis (LTEA) Assay for succinate dehydrogenase complex iron sulfur subunit B (SDHB) using HepaRG (AID 2283528)
In short: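 SDHB transcript level read by TaqMan qRT-PCR, housekeeping-normalised (ACTB, GAPDH, POLR2A), after 48 h chemical treatment of plated HepaRG cells; eight concentrations top 100 uM, half-log steps, 0.5% DMSO, duplicates; fitted both directions against DMSO.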

[15] = read-out: Signal transducer and activator of transcription 3 (Homo sapiens) (UniProt P40763); test: LTEA_HepaRG_STAT3: Life Technologies and Expression Analysis (LTEA) Assay for Signal transducer and activator of transcription (STAT3) using HepaRG (AID 2283529)
In short: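 Differentiated HepaRG cells, serum-free induction medium, dosed 48 h in duplicate, 8 half-log concentrations from 100 uM in 0.5% DMSO. STAT3 mRNA by qRT-PCR, normalised to ACTB, GAPDH, POLR2A; bidirectional fit versus DMSO.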

[16] = read-out: solute carrier (SLCO1B1), SLCO1B1 (gene 10599); test: LTEA_HepaRG_SLCO1B1: Life Technologies and Expression Analysis (LTEA) Assay for solute carrier (SLCO1B1) using HepaRG (AID 2283530)
In short: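 Differentiated human HepaRG cells were exposed for 48 h in serum-free induction medium to eight half-log concentrations, top 100 uM, in 0.5% DMSO. SLCO1B1 mRNA was measured by qRT-PCR, normalized to ACTB, GAPDH and POLR2A, and fitted bidirectionally against DMSO.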

[17] = read-out: sulfotransferase 2A1 (SULT2A1), SULT2A1 (gene 6822); test: LTEA_HepaRG_SULT2A1: Life Technologies and Expression Analysis (LTEA) Assay for sulfotransferase 2A1 (SULT2A1) using HepaRG (AID 2283531)
In short: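 HepaRG human liver cells, 48 h exposure in serum-free induction medium to 8 half-log concentrations topping at 100 µM (0.5% DMSO), duplicate wells. SULT2A1 mRNA measured by TaqMan qRT-PCR, normalized to ACTB/GAPDH/POLR2A; bidirectional fit against DMSO.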

[18] = read-out: Transforming Growth Factor (TGFA), TGFA (gene 7039); test: LTEA_HepaRG_TGFA: Life Technologies and Expression Analysis (LTEA) Assay for Transforming Growth Factor (TGFA) using HepaRG (AID 2283532)
In short: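 Differentiated HepaRG cells exposed 48 hours in serum-free induction medium, 0.5% DMSO vehicle, 8-point half-log series from 100 uM, in duplicate. TGFA mRNA by TaqMan qRT-PCR, normalised to ACTB, GAPDH, POLR2A; bidirectional fit versus DMSO.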

[19] = read-out: MYC, MYC (gene 4609); test: LTEA_HepaRG_MYC: Life Technologies and Expression Analysis (LTEA) Assay for MYC using HepaRG (AID 2283518)
In short: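 Differentiated HepaRG cells exposed 48 h in serum-free induction medium to 8 concentrations (top 100 uM, half-log steps; 0.5% DMSO), duplicate. MYC mRNA measured by Fluidigm qRT-PCR, normalized to ACTB, GAPDH, POLR2A; bidirectional fit versus DMSO.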

[20] = read-out: Transforming Growth Factor (TGFB1), TGFB1 (gene 7040); test: LTEA_HepaRG_TGFB1: Life Technologies and Expression Analysis (LTEA) Assay for Transforming Growth Factor (TGFB1) Transporter using HepaRG (AID 2283533)
In short: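 Differentiated HepaRG cells exposed 48 hr in serum-free induction medium to eight half-log concentrations up to 100 uM (0.5% DMSO), duplicate; TGFB1 mRNA by TaqMan qRT-PCR normalised to ACTB, GAPDH, POLR2A; bidirectional fit against DMSO.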

Measured: AC50

Nuclear factor erythroid 2-related factor 2 (Homo sapiens), sequence (Q16236 whole entry, looked up): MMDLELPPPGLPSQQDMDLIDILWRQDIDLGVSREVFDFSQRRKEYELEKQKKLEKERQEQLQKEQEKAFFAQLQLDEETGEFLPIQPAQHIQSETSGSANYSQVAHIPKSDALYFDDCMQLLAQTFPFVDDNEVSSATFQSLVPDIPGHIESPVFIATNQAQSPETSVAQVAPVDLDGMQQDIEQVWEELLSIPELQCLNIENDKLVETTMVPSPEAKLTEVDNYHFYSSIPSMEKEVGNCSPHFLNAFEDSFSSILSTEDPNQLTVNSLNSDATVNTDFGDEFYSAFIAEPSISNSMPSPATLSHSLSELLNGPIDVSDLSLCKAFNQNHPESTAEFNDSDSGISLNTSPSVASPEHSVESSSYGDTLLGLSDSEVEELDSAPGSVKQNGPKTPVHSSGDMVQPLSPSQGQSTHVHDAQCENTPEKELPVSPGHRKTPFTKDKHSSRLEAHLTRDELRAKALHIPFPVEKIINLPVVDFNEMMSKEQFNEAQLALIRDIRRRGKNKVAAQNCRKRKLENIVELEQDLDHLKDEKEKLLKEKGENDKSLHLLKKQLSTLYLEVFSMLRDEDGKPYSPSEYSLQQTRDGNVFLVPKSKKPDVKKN
Signal transducer and activator of transcription 3 (Homo sapiens), sequence (P40763 whole entry, looked up): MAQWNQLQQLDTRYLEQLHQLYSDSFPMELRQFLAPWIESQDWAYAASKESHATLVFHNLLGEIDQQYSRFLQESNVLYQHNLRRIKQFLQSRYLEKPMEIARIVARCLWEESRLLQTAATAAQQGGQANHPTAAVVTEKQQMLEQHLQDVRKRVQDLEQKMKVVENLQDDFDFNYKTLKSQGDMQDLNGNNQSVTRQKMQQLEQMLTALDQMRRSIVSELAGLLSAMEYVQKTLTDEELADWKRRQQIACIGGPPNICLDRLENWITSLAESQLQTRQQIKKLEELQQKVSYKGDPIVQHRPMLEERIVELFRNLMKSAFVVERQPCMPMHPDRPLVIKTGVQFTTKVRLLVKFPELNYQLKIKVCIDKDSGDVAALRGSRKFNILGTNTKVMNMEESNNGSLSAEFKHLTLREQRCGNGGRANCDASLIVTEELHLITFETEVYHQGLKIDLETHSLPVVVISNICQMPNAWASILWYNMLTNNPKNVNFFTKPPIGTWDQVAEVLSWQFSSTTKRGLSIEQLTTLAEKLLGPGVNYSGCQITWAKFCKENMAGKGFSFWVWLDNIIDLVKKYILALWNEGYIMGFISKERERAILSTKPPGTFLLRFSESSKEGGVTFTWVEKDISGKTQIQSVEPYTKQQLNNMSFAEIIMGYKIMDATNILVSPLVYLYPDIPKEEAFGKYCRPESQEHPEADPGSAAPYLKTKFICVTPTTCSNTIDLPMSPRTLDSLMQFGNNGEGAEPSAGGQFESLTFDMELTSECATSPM
Nuclear factor NF-kappa-B p105 subunit (Homo sapiens), sequence (P19838 whole entry, looked up): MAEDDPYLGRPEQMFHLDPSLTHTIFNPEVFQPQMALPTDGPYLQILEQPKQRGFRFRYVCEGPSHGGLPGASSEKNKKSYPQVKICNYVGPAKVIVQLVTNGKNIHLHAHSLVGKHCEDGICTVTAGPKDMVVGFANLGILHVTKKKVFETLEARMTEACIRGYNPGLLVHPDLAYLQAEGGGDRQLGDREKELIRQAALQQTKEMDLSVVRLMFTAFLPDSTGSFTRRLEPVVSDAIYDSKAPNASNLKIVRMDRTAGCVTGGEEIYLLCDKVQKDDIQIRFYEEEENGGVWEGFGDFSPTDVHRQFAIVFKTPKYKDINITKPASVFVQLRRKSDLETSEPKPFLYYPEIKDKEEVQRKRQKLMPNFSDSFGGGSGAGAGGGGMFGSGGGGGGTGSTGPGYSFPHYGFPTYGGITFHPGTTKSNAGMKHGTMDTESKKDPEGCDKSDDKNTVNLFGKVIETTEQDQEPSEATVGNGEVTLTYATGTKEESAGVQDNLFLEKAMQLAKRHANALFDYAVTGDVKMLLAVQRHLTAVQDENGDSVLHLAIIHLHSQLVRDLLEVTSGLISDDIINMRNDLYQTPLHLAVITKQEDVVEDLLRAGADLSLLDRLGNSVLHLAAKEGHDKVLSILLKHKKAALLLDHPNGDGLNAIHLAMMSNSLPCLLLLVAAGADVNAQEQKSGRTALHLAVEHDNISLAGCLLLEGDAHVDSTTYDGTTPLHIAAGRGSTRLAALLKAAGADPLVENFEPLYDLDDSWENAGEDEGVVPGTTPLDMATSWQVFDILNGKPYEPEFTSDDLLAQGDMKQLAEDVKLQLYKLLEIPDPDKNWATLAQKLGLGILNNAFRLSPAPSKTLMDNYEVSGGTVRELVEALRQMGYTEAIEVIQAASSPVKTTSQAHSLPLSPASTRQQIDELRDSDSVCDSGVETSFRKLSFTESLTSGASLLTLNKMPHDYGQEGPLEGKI

Cc1occc1C(=O)Nc1ccc(C(=O)N2CCC(F)(F)/C(=C\C(=O)N3CCC(N4CCCCC4)CC3)c3ccccc32)cc1
active: [1] 45.4 µM | [2] 31.2 µM | [3] 31.2 µM | [6] 48 µM | [10] 32.2 µM | [11] 50.3 µM
not listed: [19] | [20]
inactive: all other assays above

O=C(O)c1ccccc1C(=O)OCc1ccccc1
active: [11] 28.6 µM
not listed: [7] | [8]
inactive: all other assays above

c1ccc2n[nH]nc2c1
not listed: [7]
inactive: all other assays above
